PI5P4K alpha inh: qHTS for Inhibitors of phosphatidylinositol 5-phosphate 4-kinase (PI5P4K); max response, %; PI5P4Kalpha enzyme, ADP-Glo luminescence, 60 min; stronger effect = lower value; AID 652105, 2013; 330,000 tested, 1.2% active; Phosphatidylinositol 5-phosphate 4-kinase type-2 alpha (Homo sapiens), P48426; active = max response of -50% or lower; inconclusive = between -30% and -50%; inactive = -30% or higher; also: value at the top dose of about 77 µM; % is scaled to controls: 0 for no effect and ±100 for the full control effect
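Controls without substrate or without enzyme flank wells where PI5P4Kalpha converts substrate using 5 microM ATP (final). Incubation lasts 60 minutes at room temperature; ADP formed is read by ADP-Glo luminescence.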
BAZ2B inh: qHTS Assay for Inhibitors of BAZ2B. Bromodomain adjacent to zinc finger domain protein 2B (Homo sapiens), Q9UIF8. AlphaScreen BAZ2B-H3K14Ac peptide displacement. Potency, µM (top dose mostly 114 µM), inactives show top-dose activity change, negative = inhibition, usual class: inhibitors. 360,000 tested, 4.4% active; also: potency is read from the fitted curve at half-maximal effect; % is scaled to controls: 0 for no effect and ±100 for the full control effect; nearly all actives have a fitted effect of over 60% in size
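In this displacement format the biotinylated H3(5-23) peptide acetylated at Lys14 serves as ligand at 50 nM, with BAZ2B at 50 nM in PBS pH 7.4 containing 0.01% Tween-20. Donor and acceptor beads are 10 ug/mL final.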
JMJD2A Tudor: qHTS Assay for Inhibitors of JMJD2A-Tudor Domain. Lysine-specific demethylase 4A (Homo sapiens), O75164. AID 504339, 2011. 390,000 tested, 4.4% active. AlphaScreen JMJD2A-Tudor / H3K4me3 peptide binding. Potency, µM (top dose mostly 114 µM), for inactives: at the top dose activity change, negative = inhibition, hits mostly inhibitors; also: potency is read from the fitted curve at half-maximal effect; % is scaled to controls: 0 for no effect and ±100 for the full control effect; nearly all actives have a fitted effect of over 50% in size
HP1b chromo inh: HTS for Inhibitors of HP1-beta Chromodomain Interactions with Methylated Histone Tails. Potency, µM (doses to about 114 µM), for the others: at the top dose activity change, negative = inhibition, hits mostly inhibitors. AlphaScreen HP1-beta / biotin-H3K9me3 peptide binding. 390,000 tested, 0.56% active. Chromobox protein homolog 1 (Homo sapiens), P83916; also: potency is read from the fitted curve at half-maximal effect; nearly all actives have a fitted effect of over 70% in size
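HP1-beta protein (50 nM final) preincubated 30 min at room temperature with biotinylated H3(1-18)K9me3 peptide (50 nM) in PBS pH 7.4, 0.01% Tween-20, then compound added for 30 min. AlphaScreen streptavidin donor/nickel chelate acceptor beads (10 ug/mL final), 30 min dark, luminescence read.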
PLK1 PBD block: qHTS for Inhibitors of PLK1-PDB (polo-like kinase 1 - polo-box domain): Primary Screen. Serine/threonine-protein kinase PLK1 (Homo sapiens), P53350. Plk1 PBD binding of FITC phosphopeptide, fluorescence polarization. Potency, µM, without a hit: max response, negative = inhibition, actives largely listed as inhibitors. 360,000 tested, 2.8% active; also: potency is read from the fitted curve at half-maximal effect; series mostly up to about 57 µM; % is scaled to controls: 0 for no effect and ±100 for the full control effect; nearly all actives have a fitted effect of over 65% in size
Target sequence (P53350 whole entry, looked up, the tested form may be a part): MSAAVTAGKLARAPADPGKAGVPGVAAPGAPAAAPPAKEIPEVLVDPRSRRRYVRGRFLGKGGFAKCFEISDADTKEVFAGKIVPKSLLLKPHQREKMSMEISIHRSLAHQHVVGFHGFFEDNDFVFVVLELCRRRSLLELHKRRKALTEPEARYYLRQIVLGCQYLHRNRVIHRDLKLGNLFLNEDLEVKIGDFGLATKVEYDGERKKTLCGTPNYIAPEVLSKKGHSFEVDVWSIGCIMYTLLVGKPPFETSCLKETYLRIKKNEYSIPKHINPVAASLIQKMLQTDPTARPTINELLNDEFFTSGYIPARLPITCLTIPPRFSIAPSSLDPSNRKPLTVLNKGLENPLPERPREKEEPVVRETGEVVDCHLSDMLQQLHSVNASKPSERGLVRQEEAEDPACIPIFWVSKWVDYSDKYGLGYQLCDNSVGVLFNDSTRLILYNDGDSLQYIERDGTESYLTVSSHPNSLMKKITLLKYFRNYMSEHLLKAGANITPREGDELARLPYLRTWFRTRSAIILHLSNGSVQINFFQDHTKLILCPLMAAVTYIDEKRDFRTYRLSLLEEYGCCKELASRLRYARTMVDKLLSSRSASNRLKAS
G9a inh: qHTS Assay for Inhibitors of Histone Lysine Methyltransferase G9a; Histone-lysine N-methyltransferase EHMT2 (Homo sapiens), Q96KQ7; G9a H3K9 monomethylation, AlphaScreen, 2 h; Potency, µM (top dose mostly 102 µM), without a hit: at the top dose activity, negative = inhibition, most hits filed as inhibitors; 350,000 tested, 8.8% active; AID 504332, 2011; also: potency is read from the fitted curve at half-maximal effect; % is scaled to controls: 0 for no effect and ±100 for the full control effect; nearly all actives have a fitted effect of over 75% in size
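Enzyme 20 nM + cpd, 15 min RT; add b-H3K9 pep 500 nM / SAM 20 uM; 2 h RT; anti-H3K9me1 Ab 0.5 ug/mL + SA donor / anti-rabbit acceptor beads 20 ug/mL each, 10 min; AlphaScreen read.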
* hit, by the source's call; u = inconclusive; x = no result given; ! = not confirmed by another sample; [ ] = another dose, or the depositor's remark. The list is not random: actives were taken first. Their share in the collection is about 12%. Unless noted, calls follow the shape of the dose curve; as a rule, active = well fitted curve in the direction sought with a large enough effect; inconclusive = small, poorly fitted or top-dose-only effect, or another doubt; inactive = no such curve, though single readings can be large; an effect the other way counts as inactive or inconclusive.

SMILES	PI5P4K alpha inh	BAZ2B inh	JMJD2A Tudor	HP1b chromo inh	PLK1 PBD block	G9a inh
O=C(c1ccco1)N1CCC2(CC1)CCN(c1cccc(-c3ccccc3)c1)CC2	x	x	x	x	x	-19%[12.7 µM]
COc1ccc(CCNC(=O)c2ccc(CS(=O)Cc3ccc(Cl)cc3)o2)cc1OC (stereo not drawn)	4	-2%	-9%	25%	-1%	4%
COc1ccc(NC(=O)CCS(=O)(=O)c2nc(-c3ccc4c(c3)OCO4)cc(C(F)(F)F)n2)cc1OC	x	-11%	-19%	16%	x	11µM*
CCOc1ccc(-c2csc(NNC3=NCCCCC3)n2)cc1	-17	50µM*	-8%[11.4 µM]	u	19µM*	7.9µM*
Cc1ccc(S(=O)(=O)N(C)C)cc1NC(=S)N(CCC#N)Cc1cccnc1	2	-17%	-7%	2%	-13%	5%[59 µM]
O=C(CSc1nnc(NC(=O)c2ccc(F)cc2)s1)NC1CCCC1	1	0%	-20%	-14%	-14%	u
COc1ccc(NC(=O)N2CC[C@@]3(CCCN(C(=O)c4ccco4)C3)C2)cc1	x	x	x	x	x	3%[12.7 µM]
Cc1ccc(S(=O)(=O)n2nc(C)c(S(=O)(=O)N3CCC(C)CC3)c2C)cc1	x	-23%	79µM*	7%	x	-8%[59 µM]
CCN(CC)S(=O)(=O)c1ccc2c(c1)N(CC(=O)NCc1ccccc1)C(=O)C1CCCCN21 (stereo not drawn)	x	-3%	-2%	30%	x	17%[59 µM]
c1ccc2c(c1)NCC1CCCN21 (stereo not drawn)	-6	45µM*	50µM*	u	-24%	2.2µM*
O=C(Cn1c(N2CCN(c3ccccc3)CC2)nc2ccccc21)c1ccccc1	5	-11%	-5%	14%	1%	50µM*
CCOC(=O)c1noc2ncnc(Nc3cccc(C(F)(F)F)c3)c12	x	-17%	-10%	42%	x	3%[59 µM]
O=C1N/C(=C/c2cccn2-c2ccccc2)C(=O)N1Cc1ccc(F)cc1	10	-24%	-30%	12%	-2%	13µM*
COCC(C)NCc1ccccc1C (stereo not drawn)	3	40µM*	6.3µM*	u	0%	u
CC1CCCCN1Cc1c(O)ccc2c(=O)c(-c3ccc(Cl)cc3)coc12 (stereo not drawn)	1	-3%	79µM*!	29%	-6%	9%
C/C(N)=C(/C#N)C(=O)CN1C(=O)NC(Cc2c[nH]c3ccccc23)C1=O (stereo not drawn)	-66*	u	-23%	21%	-3%	u
O=C(O)c1cc2c(ncc3c(=O)n(-c4ccccc4)[nH]c32)s1	-19	x	x	x	-7%	x
CCOC(=O)c1c(C)[nH]c(N=Nc2ccc(C)cc2)c1C	x	45µM*	40µM*	u	-5%	u
CCN(C(=O)COC(=O)CCNS(=O)(=O)c1ccccc1F)c1c(N)n(Cc2ccccc2)c(=O)[nH]c1=O	4	x	-21%	16%[57 µM]	u	x
COc1ccccc1NC(=S)NC1CCCCC1	3	-24%	-24%[57.1 µM]	10%	-29%	6%
Cc1ccc(S(=O)(=O)N2CCCCC2)cc1NC(=O)CCc1nc2ccccc2c(=O)[nH]1	u	-31%	-20%	17%	-24%	3.2µM*
CC(=O)NC1=NN(C(C)=O)C2(S1)C(=O)N(C(C)C)c1ccc(C)cc12 (stereo not drawn)	x	1%	1%	3%	-7%	50µM*
COc1ccccc1NC(=O)c1nc(S(=O)(=O)Cc2ccccc2)ncc1Cl	0	-28%	-11%	7%[57 µM]	u	18µM*
CC(C)C(C(=O)NCC1CCCO1)N(Cc1ccco1)C(=O)CNS(=O)(=O)c1ccccc1 (stereo not drawn)	-6	-6%	-10%	-3%	-4%	9%
CCCc1c(C(=O)N/N=C(\C)c2cccnc2)nnn1-c1nonc1N	-2	x	x	x	2%	x
SMILES	PI5P4K alpha inh	BAZ2B inh	JMJD2A Tudor	HP1b chromo inh	PLK1 PBD block	G9a inh
CCN(CC)C(=O)CS(=O)(=O)CC(=O)Nc1cc(OCCOC)c(Cl)cc1Cl	7	4%	-3%	8%	-1%	50µM*
CCOC(=O)c1ccc(S(=O)(=O)N2CCN(c3nc(-c4cccs4)nc4ccccc34)CC2)cc1	x	x	-9%	51%	x	x
O=C(COC(=O)c1cccnc1)Nc1cccc(Cl)c1	-2	2%	-5%	18%	-3%	u
CCOC(=O)c1ccc(COC(=O)c2ccc(-c3nnc(-c4ccccc4)o3)cc2)o1	-5	x	0%	23%	-4%	x
O=C(CCC1CCCCC1=O)c1ccccc1 (stereo not drawn)	-2	11%	24%	49%	1%	-2%
O=C(CN1CCN(CC(=O)Nc2ccccc2Cl)CC1)Nc1ccc2c(c1)OCCO2	5	-8%	16%[11.4 µM]	40%	-20%	25µM*
O=S1(=O)C=CC(Nc2ccccc2)C1 (stereo not drawn)	-24	0%[57.1 µM]	-73%[57.1 µM]	u	27µM*	23%
Cc1cc(=O)c2c(O)c(O)ccc2o1	6	u	3.2µM*	7%	-3%	1.8µM*
O=C(NNC(=S)NC(=O)c1ccccc1)c1ccc(O)cc1	-14	6%	-17%	9%	u	13µM*
COc1ccc(C(C)(O)c2nc(-c3ccccc3C)cs2)cc1 (stereo not drawn)	-1	x	x	x	-11%	x
COc1ccc(N=Nc2c(C)[nH][nH]c2=O)cc1	-11	56µM*	-34%	-30%	-17%	u
CN1C(=S)SC(N(O)C(=O)Nc2cccc3ccccc23)C1(C)C (stereo not drawn)	9	-4%	-24%	-7%	u	45µM*
COc1ccc(C(CCNCc2ccc(N(C)C)cc2)c2ccccc2OC)cc1 (stereo not drawn)	14	10µM*	25µM*	50µM*	-19%	14µM*
CN(CCN1CCOCC1)C(=O)CC1C(=O)NCCN1Cc1ccccc1C(F)(F)F (stereo not drawn)	3	-27%	-10%	46%	-10%	45µM*
Cc1cc(OCC(=O)N(Cc2ccc(N(C)C)cc2)Cc2ccco2)cc(C)c1Cl	x	10µM*	14µM*	-17%	x	11µM*
COc1ccc(C)cc1NC(=O)CSc1nnc2ccc(-c3cccnc3)nn12	-5	11%	-14%	16%	-2%	11%[59 µM]
C(=N\N1CCN(C2c3ccccc3-c3ccccc32)CC1)/c1ccccn1	24	20µM*	18µM*	u	-8%	48%[0.501 µM]

Screens deposited in PubChem BioAssay by National Center for Advancing Translational Sciences (NCATS).
